Data published in PubChem BioAssay (Tox21).
Several values for one entry are separate records, joined by “and”; a condition that tells them apart may be missing. Equal values may be shown once. Inconclusive results are not listed. A call without a number means that no potency is given here. The source holds several records for some structures; these can differ, active in one and inactive in another. Activity calls are given as the source filed them. Unless noted, the call rests on the fitted dose curve.

Tests used:
[1] = qHTS assay to identify small molecule antagonists of the sonic hedgehog signaling (Shh) pathway (AID 1259369); further: nearly all actives have a fitted effect of over 45% in size; further: potency means the concentration at half of the fitted maximal effect
Method in brief: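 NIH/3T3-derived Gli1-Luc reporter cells plated 4 h, dosed with compound, then stimulated with conditioned medium for 24 h at 37 C. Firefly luciferase luminescence read after 30 min with detection reagent at room temperature.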

[2] = qHTS assay to identify small molecule agonists of the androgen receptor (AR) signaling pathway in the presence of an antagonist - cell viability counter screen (AID 1259379; active means well fitted curve in the direction sought with a large enough effect in the repeat runs; an effect the other way counts as inactive or inconclusive; further: nearly all actives have a fitted effect of over 25% in size; further: potency means the concentration at half of the fitted maximal effect)
Method in brief: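 MDA-kb2 cells (MMTV-luciferase, AR/GR), 3,000/well, 5 h attachment, then 3.0 µM nilutamide (final) and compounds at 15 concentrations. Viability by CellTiter-Fluor fluorescence after 16 h at 37 °C, 0% CO2, in the reporter wells.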

[3] = qHTS assay to identify small molecule agonists of the estrogen receptor beta (ER-beta) signaling pathway - cell viability counter screen (AID 1259380; active means well fitted curve in the direction sought with a large enough effect in the repeat runs; an effect the other way counts as inactive or inconclusive; further: nearly all actives have a fitted effect of over 30% in size; further: potency means the concentration at half of the fitted maximal effect)
Method in brief: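 ER-beta-UAS-bla HEK293T cells in medium with 2% charcoal-stripped FBS, pre-incubated 6 hr, then treated 16 hr at 37C. Cytotoxicity read in the same wells by CellTiter-Glo luminescence after 30 min at room temperature.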

[4] = qHTS assay to identify small molecule antagonists of the estrogen receptor beta (ER-beta) signaling pathway - cell viability counter screen (AID 1259382; active means well fitted curve in the direction sought with a large enough effect in the repeat runs; an effect the other way counts as inactive or inconclusive; further: nearly all actives have a fitted effect of over 55% in size; further: potency means the concentration at half of the fitted maximal effect)
Method in brief: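 ER-beta-UAS-bla HEK293T cells in 2% charcoal-stripped FBS medium, treated with compound plus 1 nM 17-beta-estradiol for 16 h at 37C. Viability read by CellTiter-Glo luminescence after 30 min at room temperature in the same wells.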

[5] = qHTS assay to identify small molecule agonists or antagonists of the thyroid stimulating hormone receptor (TSHR) signaling pathway - wild type cell line counter screen (AID 1259384)
Method in brief: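 Wild-type Hek293 cells, 800/well, 18 h at 37C, then compound with Ro20-1724 for 30 min RT. cAMP by HTRF (cAMP-d2/anti-cAMP cryptate), 1 h RT, fluorescence read. 15 concentrations, triplicates.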

[6] = biological target: Thyrotropin receptor (Homo sapiens) (UniProt P16473); experiment: qHTS assay to identify small molecule antagonists of the thyroid stimulating hormone receptor (TSHR) signaling pathway (AID 1259385); further: nearly all actives have a fitted effect of over 20% in size
Method in brief: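 TSHR-HEK293 cells (800/well) plated 18 h, then compounds with Ro20-1724 and TSH at 1.5 ng/mL final, 30 min at room temperature. cAMP quantified by HTRF (cAMP-d2/anti-cAMP-cryptate, 1 h); 15 concentrations in triplicate.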

[7] = biological target: Progesterone receptor (Homo sapiens) (UniProt P06401); experiment: qHTS assay to identify small molecule agonists of the progesterone receptor (PR) signaling pathway (AID 1346784); further: nearly all actives have a fitted effect of over 30% in size
Method in brief: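 Fluorescence from LiveBLAzer B/G FRET substrate cleavage (2 hr, RT) reported PR activation in PR-UAS-bla HEK 293T cells treated 16 hr at 37C/5% CO2 with compounds; medium contained 2% charcoal-stripped FBS.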

[8] = biological target: Progesterone receptor (Homo sapiens) (UniProt P06401); experiment: qHTS assay to identify small molecule antagonists of the progesterone receptor (PR) signaling pathway (AID 1346795; active means well fitted inhibition curve with a large enough effect in the signal ratio in the repeat runs, not every such curve was filed as active; the % refers to the signal ratio; further: potency means the concentration at half of the fitted maximal effect)
Method in brief: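 Fluorescence intensity measured 2 hr after adding beta-lactamase FRET substrate to PR-UAS-bla HEK293T cells that had been co-treated 16 hr with compound and 1 nM R5020 (final concentration) in 2% charcoal-stripped FBS.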

[9] = qHTS assay to identify small molecule antagonists of the progesterone receptor (PR) signaling pathway - cell viability counter screen (AID 1346798; active means well fitted curve in the direction sought with a large enough effect in the repeat runs; an effect the other way counts as inactive or inconclusive; further: series mostly up to about 92 µM; nearly all actives have a fitted effect of over 50% in size)
Method in brief: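 CellTiter-Glo luminescence; PR-UAS-bla HEK293T, 3,000 cells/well; compound + R5020, 16 hr, 37C/5% CO2; 30 min RT before read.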

[10] = qHTS assay to identify small molecule agonists of the progesterone receptor (PR) signaling pathway - cell viability counter screen (AID 1346799); further: nearly all actives have a fitted effect of over 45% in size
Method in brief: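 In parallel with the beta-lactamase readout, cytotoxicity toward PR-UAS-bla HEK293T cells was measured by CellTiter-Glo luminescence following 16 hr compound incubation in 2% charcoal-stripped FBS medium.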

[11] = qHTS assay to identify small molecule antagonists of the TGF-beta/Smad signaling pathway - cell viability counter screen (AID 1346824; active means well fitted curve in the direction sought with a large enough effect in the repeat runs; an effect the other way counts as inactive or inconclusive; further: nearly all actives have a fitted effect of over 50% in size; further: potency means the concentration at half of the fitted maximal effect)
Method in brief: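 SBE-bla HEK 293T cells, incubated overnight, then compound plus 0.25 ng/mL TGF-beta1 (stock added) for 5 hr at 37 C. Viability was read in the same wells by CellTiter-Glo luminescence after 30 min at room temperature.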

[12] = qHTS assay to identify small molecule agonists of the TGF-beta/Smad signaling pathway - cell viability counter screen (AID 1346829; active means well fitted curve in the direction sought with a large enough effect in the repeat runs; an effect the other way counts as inactive or inconclusive; further: nearly all actives have a fitted effect of over 45% in size; further: potency means the concentration at half of the fitted maximal effect)
Method in brief: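 HEK 293T SBE-bla line, 5 hr compound exposure at 37 C, multiplexed CellTiter-Glo viability read by luminescence.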

[13] = qHTS assay to identify small molecule agonists of the TGF-beta/Smad signaling pathway (AID 1346859; active means well fitted activation curve with a large enough effect in the signal ratio in the repeat runs, not every such curve was filed as active; the % refers to the signal ratio; further: series mostly up to about 77 µM)
Method in brief: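 After overnight seeding, SBE-bla HEK 293T cells are dosed with compounds in DMSO and kept 5 hr at 37 C, 5% CO2. LiveBLAzer-type FRET substrate is then applied for 2 hr at room temperature.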

[14] = biological target: Thyrotropin-releasing hormone receptor (Homo sapiens) (UniProt P34981); experiment: qHTS assay to identify small molecule antagonists of the thyrotropin-releasing hormone receptor (TRHR) signaling pathway (AID 1346877; active means well fitted inhibition curve with a large enough effect in the repeat runs, not every such curve was filed as active; further: series mostly up to about 51 µM)
Method in brief: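 TRHR-expressing HEK293 cells loaded with calcium dye for 2 h at 37 C; compounds pre-incubated 5 min at room temperature before TRH challenge at 1 nM final. Intracellular calcium fluorescence read kinetically for 3 min; 15 concentrations in triplicate.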

[15] = biological target: Thyrotropin-releasing hormone receptor (Homo sapiens) (UniProt P34981); experiment: qHTS assay to identify small molecule agonists of the thyrotropin-releasing hormone receptor (TRHR) signaling pathway (AID 1346891); further: series mostly up to about 58 µM
Method in brief: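 Compounds were tested as agonists at 15 concentrations, in triplicate, on TRHR-Hek293 cells; calcium-sensitive dye fluorescence was recorded for 3 min following addition.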

[16] = biological target: Estrogen receptor (Homo sapiens) (UniProt P03372); experiment: qHTS assay to identify small molecule agonists of the estrogen receptor alpha (ER-alpha) signaling pathway in the presence of an antagonist (AID 1259383); further: top concentration of the series differs between compounds; nearly all actives have a fitted effect of over 15% in size
Method in brief: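 VM7Luc4E2 cells express endogenous full-length ER-alpha with an ERE-luciferase reporter and were hormone-deprived for 5 days. Compounds at 15 concentrations were added with 10.0nM ICI-182,780 for 22hr at 37C. Luminescence was read with ONE-Glo.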

[17] = qHTS assay to identify small molecule agonists of the estrogen receptor alpha (ER-alpha) signaling pathway in the presence of an antagonist - cell viability counter screen (AID 1259386; active means well fitted curve in the direction sought with a large enough effect in the repeat runs; an effect the other way counts as inactive or inconclusive;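 further: cells exposed to compounds for 22 h at 37 °C before the viability read; nearly all actives have a fitted effect of over 30% in size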; further: potency means the concentration at half of the fitted maximal effect)
Method in brief: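 Cell viability in VM7Luc4E2 cells (endogenous full-length ER-alpha) measured by CellTiter-Fluor fluorescence in the same wells as the luciferase screen. Cells pre-cultured 5 days in charcoal-stripped serum, then treated 22 h with compounds at 15 concentrations plus 10.0nM ICI-182,780.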

[18] = biological target: Androgen receptor (Homo sapiens) (UniProt P10275); experiment: qHTS assay to identify small molecule agonists of the androgen receptor (AR) signaling pathway in the presence of an antagonist (AID 1259381); further: nearly all actives have a fitted effect of over 15% in size
Method in brief: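 MDA-kb2 cells carrying MMTV-luciferase (AR/GR responsive), 3,000 cells/well, co-treated with 3.0 uM nilutamide final. Compounds at 15 concentrations, 16 hr at 37C without CO2. Luciferase luminescence read after 30 min with ONE-Glo.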

Estrogen receptor (Homo sapiens), sequence (P03372 whole entry, looked up): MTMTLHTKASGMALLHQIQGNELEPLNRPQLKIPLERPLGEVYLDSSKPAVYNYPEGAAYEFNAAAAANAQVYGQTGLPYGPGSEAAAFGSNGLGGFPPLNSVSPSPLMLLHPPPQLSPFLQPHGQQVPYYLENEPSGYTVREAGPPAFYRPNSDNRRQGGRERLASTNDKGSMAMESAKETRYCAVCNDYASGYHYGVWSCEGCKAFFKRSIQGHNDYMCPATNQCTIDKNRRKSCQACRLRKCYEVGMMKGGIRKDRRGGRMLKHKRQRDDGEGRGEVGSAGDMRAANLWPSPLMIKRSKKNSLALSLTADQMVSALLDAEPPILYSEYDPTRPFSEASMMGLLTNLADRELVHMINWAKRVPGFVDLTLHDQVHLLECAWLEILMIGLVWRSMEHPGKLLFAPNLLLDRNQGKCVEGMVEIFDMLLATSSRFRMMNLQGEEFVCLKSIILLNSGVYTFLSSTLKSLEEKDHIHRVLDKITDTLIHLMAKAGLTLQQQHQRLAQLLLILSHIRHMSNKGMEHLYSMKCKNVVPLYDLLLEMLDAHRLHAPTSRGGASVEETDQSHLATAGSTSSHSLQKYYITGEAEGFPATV
Thyrotropin receptor (Homo sapiens), sequence (P16473 whole entry, looked up): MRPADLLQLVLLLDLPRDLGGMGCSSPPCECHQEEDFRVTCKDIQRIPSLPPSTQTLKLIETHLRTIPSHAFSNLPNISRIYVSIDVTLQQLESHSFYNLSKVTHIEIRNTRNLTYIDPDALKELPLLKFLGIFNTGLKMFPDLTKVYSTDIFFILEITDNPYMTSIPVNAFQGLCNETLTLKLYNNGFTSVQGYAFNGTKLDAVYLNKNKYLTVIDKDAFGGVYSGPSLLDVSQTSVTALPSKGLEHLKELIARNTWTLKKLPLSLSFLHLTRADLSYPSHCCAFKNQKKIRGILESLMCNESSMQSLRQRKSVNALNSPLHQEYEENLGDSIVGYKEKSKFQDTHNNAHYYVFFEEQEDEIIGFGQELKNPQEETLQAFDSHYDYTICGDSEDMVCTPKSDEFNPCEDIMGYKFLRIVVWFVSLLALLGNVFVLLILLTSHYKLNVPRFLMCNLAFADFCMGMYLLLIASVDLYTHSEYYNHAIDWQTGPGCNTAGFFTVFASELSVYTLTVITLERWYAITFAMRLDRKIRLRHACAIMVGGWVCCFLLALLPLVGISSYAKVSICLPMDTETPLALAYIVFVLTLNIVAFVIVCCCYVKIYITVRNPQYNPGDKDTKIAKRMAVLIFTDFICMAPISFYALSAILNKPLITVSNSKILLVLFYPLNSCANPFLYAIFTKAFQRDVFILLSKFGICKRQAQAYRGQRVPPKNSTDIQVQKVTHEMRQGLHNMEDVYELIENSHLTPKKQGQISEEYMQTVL
Progesterone receptor (Homo sapiens), sequence (P06401 whole entry, looked up): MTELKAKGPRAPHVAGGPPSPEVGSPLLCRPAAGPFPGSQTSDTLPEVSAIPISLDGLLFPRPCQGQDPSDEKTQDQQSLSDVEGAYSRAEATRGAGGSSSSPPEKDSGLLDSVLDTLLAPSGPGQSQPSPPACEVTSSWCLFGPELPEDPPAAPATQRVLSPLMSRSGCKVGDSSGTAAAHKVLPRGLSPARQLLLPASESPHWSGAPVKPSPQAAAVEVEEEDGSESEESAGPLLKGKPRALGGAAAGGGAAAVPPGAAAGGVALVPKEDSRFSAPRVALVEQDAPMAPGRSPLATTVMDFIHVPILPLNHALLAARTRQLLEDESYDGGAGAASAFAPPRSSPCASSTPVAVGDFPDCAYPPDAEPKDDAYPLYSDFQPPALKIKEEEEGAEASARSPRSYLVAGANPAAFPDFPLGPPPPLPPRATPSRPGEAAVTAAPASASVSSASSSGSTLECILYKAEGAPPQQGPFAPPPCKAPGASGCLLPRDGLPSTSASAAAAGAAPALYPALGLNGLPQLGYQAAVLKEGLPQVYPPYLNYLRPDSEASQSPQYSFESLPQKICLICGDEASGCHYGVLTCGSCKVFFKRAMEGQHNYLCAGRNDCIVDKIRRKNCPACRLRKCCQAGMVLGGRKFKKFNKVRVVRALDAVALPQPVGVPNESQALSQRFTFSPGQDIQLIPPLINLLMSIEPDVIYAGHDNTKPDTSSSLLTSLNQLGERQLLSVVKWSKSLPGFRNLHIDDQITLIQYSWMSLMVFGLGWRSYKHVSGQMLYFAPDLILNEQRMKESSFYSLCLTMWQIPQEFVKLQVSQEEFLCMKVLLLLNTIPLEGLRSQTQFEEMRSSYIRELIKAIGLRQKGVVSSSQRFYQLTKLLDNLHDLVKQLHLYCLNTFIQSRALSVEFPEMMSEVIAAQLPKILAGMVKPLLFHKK
Thyrotropin-releasing hormone receptor (Homo sapiens), sequence (P34981 whole entry, looked up): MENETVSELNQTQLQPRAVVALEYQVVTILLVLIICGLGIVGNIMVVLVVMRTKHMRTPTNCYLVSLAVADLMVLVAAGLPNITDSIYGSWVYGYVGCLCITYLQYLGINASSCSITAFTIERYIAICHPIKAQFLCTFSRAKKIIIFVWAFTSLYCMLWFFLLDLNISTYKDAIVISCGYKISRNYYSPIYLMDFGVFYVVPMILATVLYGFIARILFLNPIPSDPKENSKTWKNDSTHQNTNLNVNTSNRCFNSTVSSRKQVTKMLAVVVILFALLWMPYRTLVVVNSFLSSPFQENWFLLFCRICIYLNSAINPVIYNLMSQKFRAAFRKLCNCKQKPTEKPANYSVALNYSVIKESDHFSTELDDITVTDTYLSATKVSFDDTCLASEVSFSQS
Androgen receptor (Homo sapiens), sequence (P10275 whole entry, looked up): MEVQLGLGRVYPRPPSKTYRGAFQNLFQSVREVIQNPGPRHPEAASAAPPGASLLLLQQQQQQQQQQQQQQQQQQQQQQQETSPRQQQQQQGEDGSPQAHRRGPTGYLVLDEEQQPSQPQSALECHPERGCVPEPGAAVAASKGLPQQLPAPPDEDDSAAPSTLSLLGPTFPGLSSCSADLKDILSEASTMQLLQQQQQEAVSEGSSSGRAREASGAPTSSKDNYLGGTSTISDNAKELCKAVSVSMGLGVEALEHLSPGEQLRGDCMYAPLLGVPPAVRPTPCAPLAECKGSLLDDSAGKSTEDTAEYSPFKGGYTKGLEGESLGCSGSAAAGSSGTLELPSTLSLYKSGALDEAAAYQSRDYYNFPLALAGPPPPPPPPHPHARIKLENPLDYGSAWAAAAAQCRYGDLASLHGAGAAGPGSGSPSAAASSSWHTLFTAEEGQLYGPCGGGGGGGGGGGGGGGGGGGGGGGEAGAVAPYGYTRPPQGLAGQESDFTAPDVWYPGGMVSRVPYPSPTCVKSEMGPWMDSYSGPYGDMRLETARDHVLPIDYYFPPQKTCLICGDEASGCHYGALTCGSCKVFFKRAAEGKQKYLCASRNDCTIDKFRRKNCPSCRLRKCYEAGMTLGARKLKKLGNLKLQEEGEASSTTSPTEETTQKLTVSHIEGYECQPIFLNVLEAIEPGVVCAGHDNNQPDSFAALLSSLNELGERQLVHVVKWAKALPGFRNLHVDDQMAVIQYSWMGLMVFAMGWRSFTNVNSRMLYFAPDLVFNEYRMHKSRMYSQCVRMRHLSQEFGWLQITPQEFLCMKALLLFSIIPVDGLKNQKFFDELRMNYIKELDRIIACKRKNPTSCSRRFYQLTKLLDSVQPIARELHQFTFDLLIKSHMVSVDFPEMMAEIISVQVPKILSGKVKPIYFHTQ

| SMILES | Potency [1] | Potency [2] | Potency [3] | Potency [4] | outcome [5] | Potency [6] | Potency [7] | Potency [8] | Potency [9] | Potency [10] | Potency [11] | Potency [12] | outcome [13] | Potency [14] | Potency [15] | Potency [16] | Potency [17] | outcome [18] |
| --- | --- | --- | --- | --- | --- | --- | --- | --- | --- | --- | --- | --- | --- | --- | --- | --- | --- | --- |
| COc1ccc(C(=O)CC(=O)c2ccc(C(C)(C)C)cc2)cc1 | inactive | 58.7 µM (active) and inactive | inactive | inactive | inactive | inactive | inactive | inactive | inactive | inactive | inactive | inactive | inactive | inactive | inactive |  |  |  |
| OC1CCCCCCCCCCC1 | inactive | inactive | inactive | inactive | inactive | inactive | inactive | inactive | inactive | inactive | inactive | inactive | inactive | inactive | inactive | inactive |  |  |
| Brc1cc(Oc2cc(Br)c(Br)c(Br)c2Br)c(Br)c(Br)c1Br | inactive | inactive | 6.89 µM (active) and inactive | inactive | inactive | inactive | inactive | inactive |  |  | inactive | inactive | inactive | inactive | inactive |  |  |  |
| O=S(=O)(O)c1ccc(O)cc1 | inactive | inactive | inactive | inactive | inactive | inactive | inactive | inactive | inactive |  | inactive | inactive | inactive |  |  | inactive | inactive |  |
| CN(C)C(=N)N=C(N)N | inactive | inactive | inactive | inactive | inactive | inactive | inactive | inactive | inactive | inactive | inactive | inactive | inactive | inactive | inactive |  | inactive |  |
| CC(=O)Oc1ccccc1C(=O)Nc1ncc([N+](=O)[O-])s1 | 9.88 µM (active) and 18.8 µM (active) | 22.1 µM (active) and 13.3 µM (active) | 12.4 µM (active) and 7.5 µM (active) | 22.1 µM (active) | inactive | inactive | inactive |  |  |  | 14.1 µM (active) and 8.49 µM (active) | 11.2 µM (active) |  | inactive | inactive | inactive | 24.8 µM (active) and 23.7 µM (active) |  |
| COc1ccc(OC)c(C(O)CNC(=O)CN)c1 (stereo unspecified) | inactive | inactive |  |  | inactive | inactive | inactive | inactive | inactive |  | inactive | inactive | inactive |  |  | inactive |  |  |
| O=CCCCC=O | inactive | inactive | inactive | inactive |  |  | inactive | inactive | inactive | inactive | inactive | inactive | inactive | inactive | inactive | inactive | inactive |  |
| O=CCc1ccccc1 |  | inactive | inactive |  | inactive | inactive | inactive | inactive | inactive | inactive | inactive | inactive | inactive | inactive | inactive |  |  |  |
| Nc1ncn([C@@H]2O[C@H](CO)[C@@H](O)[C@H]2O)c(=O)n1 | 13.7 µM (active) |  | 5.45 µM (active) |  | inactive | inactive |  |  | inactive | inactive | inactive | inactive | inactive | inactive | inactive | inactive | inactive | inactive |
| O=C(COc1ccc(Cl)cc1)N1CCN(Cc2ccc3c(c2)OCO3)CC1 | 17.2 µM (active) and 18.8 µM (active) | 68.6 µM (active) and inactive |  |  | inactive | inactive | inactive | 54.5 µM (active) | inactive |  | inactive | inactive | inactive | inactive | inactive | inactive | inactive |  |
| CC(C)OC=O | 32.6 µM (active) and inactive | inactive | inactive | inactive | inactive | inactive | inactive | inactive | inactive |  | inactive | inactive | inactive | inactive | inactive | inactive |  |  |
| CC(C)Oc1ccc2c(=O)c(-c3ccccc3)coc2c1 | inactive |  |  | inactive | inactive | inactive | inactive | inactive |  |  | inactive | inactive | inactive |  |  |  | inactive |  |
| c1cc(N(CC2CO2)CC2CO2)ccc1OCC1CO1 (stereo unspecified) | 3.44 µM (active) and 9.69 µM (active) |  | inactive | inactive | inactive | inactive | inactive | 48.6 µM (active) |  | inactive | inactive | inactive | inactive | inactive | inactive | inactive |  |  |
| CC(C)(C)NC(=O)[C@H]1CC[C@H]2[C@@H]3CC[C@H]4NC(=O)C=C[C@]4(C)[C@H]3CC[C@]12C | 2.7 µM (active) and inactive | inactive |  | inactive |  |  | inactive |  | inactive | inactive | inactive | inactive | inactive | inactive | inactive | inactive | inactive |  |
